Shown are actives, neighbours in structure and some others; about 4.3% of the full set was active somewhere.
rCAG binder: binders of r(CAG) RNA repeats, primary screen, biochemical, fluorescence | r(CAG) RNA repeat, TO-PRO-1 dye displacement fluorescence | inhibition, % at 3 µM | 370,000 compounds, 1.3% hits;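 active means inhibition above the plate cutoff, the mean of all test compounds on that plate plus 3 SD, cut at about 35% in these data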;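 further: 0% = DMSO alone and 100% = 100 µM mitoxantrone as full dye displacement; higher means more dye released from RNA so lower well fluorescence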
GRIN3A LBD mod: binders of NR3A ligand-binding domain, primary screen, biophysical, differential scanning fluorimetry, uHTS; Glutamate receptor ionotropic, NMDA 3A (GRIN3A) ligand-binding domain; NR3A LBD differential scanning fluorimetry, Tm shift; 0% = protein alone, 100% = glycine-bound protein; Tm shift relative to glycine control, % at 25 µM; 340,000 compounds, 2.5% hits;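 active means melting temperature shift of at least 10% of the positive control shift, at one fixed dose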
NadD inh: inhibitors of S. aureus NadD, primary screen, biochemical, colorimetric, uHTS; Nicotinate-nucleotide adenylyltransferase NadD (Staphylococcus aureus N315); purified NadD enzyme, colorimetric absorbance read-out; inhibition, % at 20 µM; 360,000 compounds, 0.78% hits; AID 602399, 2012; in the data active means inhibition above about 26%
FAS-TE inh: FAS thioesterase domain inhibitors, primary screen, biochemical, fluorescence intensity, uHTS; recombinant FAS-TE, OMFH fluorogenic substrate, fluorescence endpoint; inhibition, % at 15 µM; 360,000 compounds, 0.67% hits; AID 602261, 2012;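 active means compounds whose normalised, plate-corrected inhibition of enzyme fluorescence in the single-dose primary screen is 50% or more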;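 further: 0% = DMSO with enzyme and 100% = substrate without enzyme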
Target sequence (P49327 whole entry, looked up, the tested form may be a part): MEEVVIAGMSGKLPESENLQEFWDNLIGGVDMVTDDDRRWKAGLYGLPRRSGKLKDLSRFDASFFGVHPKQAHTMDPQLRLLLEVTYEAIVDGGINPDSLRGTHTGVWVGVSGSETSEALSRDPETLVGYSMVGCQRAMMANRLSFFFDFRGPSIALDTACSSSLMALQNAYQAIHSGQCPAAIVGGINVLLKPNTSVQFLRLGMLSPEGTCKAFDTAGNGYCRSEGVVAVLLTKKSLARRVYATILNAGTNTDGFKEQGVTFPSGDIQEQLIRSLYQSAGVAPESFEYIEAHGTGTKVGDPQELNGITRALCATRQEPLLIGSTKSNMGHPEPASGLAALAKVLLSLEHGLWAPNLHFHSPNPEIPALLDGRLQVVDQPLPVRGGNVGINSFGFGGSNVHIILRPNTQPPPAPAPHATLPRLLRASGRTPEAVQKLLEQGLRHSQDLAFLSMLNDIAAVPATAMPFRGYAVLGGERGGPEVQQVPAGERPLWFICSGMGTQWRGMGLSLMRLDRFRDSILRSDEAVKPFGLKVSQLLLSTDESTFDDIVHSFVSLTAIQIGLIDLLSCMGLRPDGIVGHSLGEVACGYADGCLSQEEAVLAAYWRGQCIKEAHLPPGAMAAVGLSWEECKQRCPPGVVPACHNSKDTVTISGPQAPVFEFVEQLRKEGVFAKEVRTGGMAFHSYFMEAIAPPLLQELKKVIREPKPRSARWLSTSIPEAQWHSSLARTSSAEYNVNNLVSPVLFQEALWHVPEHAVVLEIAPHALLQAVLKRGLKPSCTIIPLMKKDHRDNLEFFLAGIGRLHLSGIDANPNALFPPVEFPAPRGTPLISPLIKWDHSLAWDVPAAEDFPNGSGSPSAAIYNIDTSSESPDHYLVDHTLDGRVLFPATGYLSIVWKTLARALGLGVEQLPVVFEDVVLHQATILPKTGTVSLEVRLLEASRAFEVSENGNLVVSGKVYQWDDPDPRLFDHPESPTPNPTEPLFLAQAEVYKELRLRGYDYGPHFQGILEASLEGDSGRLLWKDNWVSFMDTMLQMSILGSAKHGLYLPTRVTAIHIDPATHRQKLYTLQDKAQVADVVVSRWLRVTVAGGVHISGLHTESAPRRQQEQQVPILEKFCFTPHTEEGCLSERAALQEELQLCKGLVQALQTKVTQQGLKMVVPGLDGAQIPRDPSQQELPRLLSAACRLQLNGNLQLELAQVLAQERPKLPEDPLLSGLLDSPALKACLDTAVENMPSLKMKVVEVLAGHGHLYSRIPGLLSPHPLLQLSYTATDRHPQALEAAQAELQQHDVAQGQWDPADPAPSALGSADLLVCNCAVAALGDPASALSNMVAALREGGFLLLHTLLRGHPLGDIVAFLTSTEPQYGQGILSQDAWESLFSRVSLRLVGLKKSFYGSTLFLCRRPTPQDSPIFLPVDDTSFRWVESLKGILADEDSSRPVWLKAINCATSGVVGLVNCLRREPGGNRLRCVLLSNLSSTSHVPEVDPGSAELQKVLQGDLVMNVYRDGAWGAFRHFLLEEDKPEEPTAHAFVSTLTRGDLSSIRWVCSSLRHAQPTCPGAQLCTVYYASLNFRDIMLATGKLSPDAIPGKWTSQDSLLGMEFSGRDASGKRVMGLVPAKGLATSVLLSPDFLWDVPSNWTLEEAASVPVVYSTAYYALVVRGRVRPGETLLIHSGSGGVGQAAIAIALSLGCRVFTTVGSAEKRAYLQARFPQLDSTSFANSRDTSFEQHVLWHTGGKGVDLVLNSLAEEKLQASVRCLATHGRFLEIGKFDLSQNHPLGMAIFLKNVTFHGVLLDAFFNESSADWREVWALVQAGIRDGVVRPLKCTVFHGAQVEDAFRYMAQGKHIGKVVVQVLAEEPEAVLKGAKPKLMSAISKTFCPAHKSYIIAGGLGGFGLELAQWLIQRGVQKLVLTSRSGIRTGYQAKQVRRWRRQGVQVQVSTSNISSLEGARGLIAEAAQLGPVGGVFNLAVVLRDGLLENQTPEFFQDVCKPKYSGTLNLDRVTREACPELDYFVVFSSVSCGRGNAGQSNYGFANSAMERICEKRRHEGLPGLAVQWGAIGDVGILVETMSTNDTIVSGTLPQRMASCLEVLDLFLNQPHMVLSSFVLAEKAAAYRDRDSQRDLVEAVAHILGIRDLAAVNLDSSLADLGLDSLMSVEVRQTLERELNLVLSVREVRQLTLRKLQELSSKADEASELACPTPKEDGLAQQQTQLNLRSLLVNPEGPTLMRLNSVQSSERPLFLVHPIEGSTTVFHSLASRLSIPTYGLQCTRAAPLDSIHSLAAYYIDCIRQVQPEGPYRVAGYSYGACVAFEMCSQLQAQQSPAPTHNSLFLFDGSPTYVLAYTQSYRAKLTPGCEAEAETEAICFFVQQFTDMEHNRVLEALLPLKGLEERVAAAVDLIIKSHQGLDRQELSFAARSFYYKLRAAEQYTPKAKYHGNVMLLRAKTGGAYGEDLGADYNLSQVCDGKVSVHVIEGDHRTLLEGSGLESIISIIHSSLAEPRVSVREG
An asterisk follows results filed as active; nt = no result given; ! = a repeat was not active.

SMILES	rCAG binder	GRIN3A LBD mod	NadD inh	FAS-TE inh
CC(=O)c1cccc(Nc2ccc(-c3ccccc3F)nn2)c1	3	-12	1	0
COCCCNC(=O)CSc1nnc(-c2cccnc2)n1C1CCCCC1	-1	nt	nt	nt
O=C(Nc1ccc(-c2nc3ccccc3o2)cc1)c1ccc(N2CCOCC2)c([N+](=O)[O-])c1	3	14*	-7	30
COC(=O)[C@]12C[C@H](CC(=O)NCc3cccs3)C(=O)N(Cc3ccccc3)C1=C[C@H](C1CCCC1)O[C@@H]2C	3	nt	nt	nt
O=C(Nc1ccccc1)c1cccc(NC(=O)c2ccco2)c1	4	6	-3	-2
Cc1cc(OCc2cc(C(=O)N3CCCCCC3)no2)cc(C)c1Cl	-4	11*	-2	27
CC1=Nc2ccccc2/C1=C\c1nc(-c2ccc(F)cc2)oc1O	27	30*	6	-52
N#C[C@H](N)[C@H]1O[C@@H](n2ccc(=O)[nH]c2=O)[C@H](O)[C@@H]1O	5	nt	nt	nt
CN1CC=C(c2ccc(C(F)(F)F)cc2)N(c2ccccc2)C1=O	4	nt	nt	nt
COCCNC(=O)[C@]1(C#N)CC(=O)N(C)[C@@H]1c1ccccc1	0	nt	nt	nt
COc1cc(N2CCC(O)CC2)ccc1Nc1cc(Nc2ccccc2S(=O)(=O)C(C)C)c2cc[nH]c2n1	22	nt	nt	nt
NC1=NC(=O)/C(=C/c2ccccc2OS(=O)(=O)c2ccc3ccccc3c2)S1	-1	18*	0	-13
COc1ccc(C)cc1Nc1n[n+](-c2ccccc2)c(-c2ccc(NC(C)=O)cc2)s1	5	-10	10	-79
CN1OC[C@@H]2CN[C@H](c3ccc(-n4ccnc4)cc3)C[C@@H]21	2	nt	nt	nt
Nc1ccc(C(=O)N/N=C/c2cn(Cc3ccccc3)c3ccccc23)cc1	7	6	3	6
Oc1ccccc1/C=N/Nc1ccccc1	5	13*	2	14
COc1ccc(-c2cc(C(=O)N/N=C/c3ccc4c(c3)OCO4)c3ccccc3n2)c(OC)c1	17	-3	21	51*
CN(CCc1ccccn1)C(=O)c1ccc2c(c1)ncn2C1CCCCC1	-2	nt	nt	nt
COc1ccccc1Oc1ccc2c(c1)C(=O)N(CC1CCCO1)C2=O (centres undefined)	-5	12*	1	-6
CC(NC(=O)c1cc2cc([N+](=O)[O-])ccc2oc1=O)C1CCCO1 (centres undefined)	2	-1	1	4
CCOC(=O)c1cn(Cc2ccccc2)c2cc(C)nn2c1=O	-3	11*	-1	-6
COc1ccc(/C=N/NC(=O)c2ccc(OC)c(OC)c2)cc1COc1c(F)c(F)c(F)c(F)c1F	5	12*	-7	10
COc1ccc(C2=NOC(C(=O)N3CCN(C(=O)c4ccco4)CC3)C2)cc1OC (centres undefined)	-4	39*	0	-2
O=C(O)c1ccccc1N/N=C/c1c(Sc2nnnn2-c2ccccc2)nc2ccccn2c1=O	9	12*	3	-14
CCSC1=N/C(=C\c2cccc(F)c2)C(=O)S1	7	15*	-2	-12
SMILES	rCAG binder	GRIN3A LBD mod	NadD inh	FAS-TE inh
COc1ccc(Cn2ccc3ccc(-c4ccc5ccn(C(=O)c6ccccc6)c5c4)cc32)cc1	10	nt	nt	nt
O=C(C(=O)N1CCN(C(=O)c2cc(C(F)(F)F)cc(C(F)(F)F)c2)CC1)c1cccc(C(F)(F)F)c1	0	nt	nt	nt
COc1ccccc1C1=NOC(C(=O)N2CCN(C(=O)c3ccco3)CC2)C1 (centres undefined)	-3	1	-2	-5
CC(C)C[C@H](NC(=O)c1nc[nH]c1C(=O)NC1CCN(C(=O)OC(C)(C)C)CC1)C(=O)OC(C)(C)C	-3	-12	4	20
S=C(Nc1ccc2cn[nH]c2c1)Nc1ccc(Cl)cc1Cl	6	13*	5	-16
COC(=O)N/N=C/c1ccc(OC(=O)/C=C/c2ccco2)cc1	1	11*	-5	-5
O=S(=O)(Nc1nc2ccccc2nc1N1CCc2ccccc2C1)c1ccc(Cl)cc1	13	10	23	20
COCCCNC(=O)C[C@H]1C[C@@]2(C(=O)OC)C(=C[C@H](COCc3ccccc3)O[C@@H]2C)N(Cc2cccc3ccccc23)C1=O	6	nt	nt	nt
O=C(Cc1nnc(NC(=O)c2ccccc2)s1)N/N=C/c1cccc(O)c1	11	41*	0	-2
COc1ccc(CCNC(=O)/C(C#N)=C/c2ccc(OCC(=O)NCC3CCCO3)cc2)cc1OC (centres undefined)	-8	14*	-3	-4
